Test results from PubChem BioAssay AID1159580 (chemical genetic matrix, 2015).
Several values for one entry are separate records, joined by “and”; a condition that tells them apart may be missing. Equal values may be shown once. In all, about 5,500 compounds went through this assay and about 2,000 (36%) were called active. Inconclusive results (about 18%) are left out. No stated cut-off is given here; in the data, active means normalized growth mostly below about 0.91 (no sharp cut-off); inconclusive means no clear call, values can overlap the other calls; inactive means mostly above about 0.92. The list shows a part of the results.

Test: chemical genetic growth profiling, strain panel (AID 1159580);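 further: tested at 20 µM; growth read once vehicle control cultures reached saturation at 30 °C; 1 = growth at the plate median or of vehicle wells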
Conditions: S. cerevisiae deletion strains, growth OD

Measured: normalized growth

CNC1(C)C2CCC(C2)C1(C)C (stereo unspecified)
inactive: locus YAL013W, strain DEP1, stronger effect = lower value 0.982 | locus YAL021C, strain ccr4, stronger effect = lower value 0.97 | locus YAL026C, strain drs2, stronger effect = lower value 1 | locus YAL030W, strain snc1, stronger effect = lower value 1 | locus YAL040C, strain CLN3, stronger effect = lower value 1 | locus YBL061C, strain skt5, stronger effect = lower value 0.998 | locus YBR009C, strain hhf1, stronger effect = lower value 0.993 | locus YBR021W, strain FUR4, stronger effect = lower value 1.03 | locus YBR023C, strain chs3, stronger effect = lower value 0.981 | locus YBR171W, strain sec66, stronger effect = lower value 0.986 | locus YBR229C, strain ROT2, stronger effect = lower value 0.961 | locus YBR231C, strain swc5, stronger effect = lower value 0.982 | locus YBR279W, strain paf1, stronger effect = lower value 0.986 | locus YCL011C, strain gbp2, stronger effect = lower value 0.996 | locus YCL016C, strain dcc1, stronger effect = lower value 0.977 | locus YCL029C, strain bik1, stronger effect = lower value 0.991 | locus YCL061C, strain MRC1 (second series), stronger effect = lower value 0.999 | locus YCL061C, strain MRC1, stronger effect = lower value 0.989 | locus YCL069W, strain vba3, stronger effect = lower value 0.997 | locus YCR088W, strain abp1, stronger effect = lower value 0.994 | locus YDL005C, strain med2, stronger effect = lower value 0.992 | locus YDL035C, strain GPR1, stronger effect = lower value 0.993 | locus YDL040C, strain nat1, stronger effect = lower value 0.997 | locus YDL074C, strain BRE1, stronger effect = lower value 0.957 | locus YDL101C, strain DUN1, stronger effect = lower value 0.969 | locus YDL134C, strain PPH21, stronger effect = lower value 0.989 | locus YDL185W, strain tfp1, stronger effect = lower value 0.968 | locus YDL192W, strain arf1, stronger effect = lower value 0.996 | locus YDR001C, strain nth1, stronger effect = lower value 0.996 | locus YDR069C, strain doa4, stronger effect = lower value 1.02 | locus YDR101C, strain arx1, stronger effect = lower value 1.01 | locus YDR137W, strain rgp1, stronger effect = lower value 0.987 | locus YDR150W, strain NUM1, stronger effect = lower value 0.977 | locus YDR159W, strain sac3, stronger effect = lower value 0.994 | locus YDR162C, strain NBP2, stronger effect = lower value 0.913 | locus YDR195W, strain ref2 1 | locus YDR297W, strain sur2, stronger effect = lower value 0.993 | locus YDR318W, strain mcm21, stronger effect = lower value 1.03 | locus YDR334W, strain swr1, stronger effect = lower value 1 | locus YDR335W, strain msn5, stronger effect = lower value 0.999 | locus YDR363W, strain ESC2, stronger effect = lower value 0.993 | locus YDR388W, stronger effect = lower value 1.01 | locus YDR392W, strain spt3, stronger effect = lower value 0.93 | locus YDR502C, strain sam2, stronger effect = lower value 0.984 | locus YEL003W, strain gim4, stronger effect = lower value 1 | locus YEL037C, strain rad23, stronger effect = lower value 0.995 | locus YEL061C, strain CIN8 (second series), stronger effect = lower value 1 | locus YEL061C, strain CIN8, stronger effect = lower value 0.982 | locus YER002W, strain NOP16, stronger effect = lower value 1 | locus YER015W, strain faa2, stronger effect = lower value 1 | locus YER016W, strain bim1, stronger effect = lower value 0.997 | locus YER110C, stronger effect = lower value 0.993 | locus YER111C, strain swi4, stronger effect = lower value 1 | locus YER155C, strain BEM2 (second series), stronger effect = lower value 0.995 | locus YER155C, strain BEM2, stronger effect = lower value 0.987 | locus YER167W, strain BCK2, stronger effect = lower value 1 | locus YFR010W, strain ubp6, stronger effect = lower value 0.993 | locus YGL078C, strain dbp3, stronger effect = lower value 0.992 | locus YGL086W, strain mad1, stronger effect = lower value 1.01 | locus YGL167C, strain pmr1, stronger effect = lower value 0.993 | locus YGL173C, strain kem1, stronger effect = lower value 0.995 | locus YGL227W, strain vid30, stronger effect = lower value 0.987 | locus YGL240W, strain doc1, stronger effect = lower value 0.985 | locus YGL248W, strain PDE1, stronger effect = lower value 0.982 | locus YGL253W, strain hxk2, stronger effect = lower value 1 | locus YGR078C, strain PAC10, stronger effect = lower value 0.978 | locus YGR135W, strain pre9, stronger effect = lower value 0.96 | locus YGR229C, strain SMI1, stronger effect = lower value 0.987 | locus YGR252W, strain gcn5, stronger effect = lower value 1.08 | locus YHR013C, strain ard1, stronger effect = lower value 0.982 | locus YHR027C, strain rpn1, stronger effect = lower value 0.999 | locus YHR030C, strain SLT2, stronger effect = lower value 0.996 and 0.974 | locus YHR079C, strain IRE1 (second series), stronger effect = lower value 0.998 | locus YHR079C, strain IRE1, stronger effect = lower value 0.941 | locus YHR094C, strain hxt1, stronger effect = lower value 0.999 | locus YHR129C, strain ARP1, stronger effect = lower value 0.99 | locus YHR142W, strain chs7, stronger effect = lower value 0.974 | locus YHR200W, strain rpn10, stronger effect = lower value 1 | locus YIL066C, strain RNR3, stronger effect = lower value 0.989 | locus YIL073C, strain SPO22, stronger effect = lower value 1.04 | locus YIL125W, strain kgd1, stronger effect = lower value 0.989 | locus YIR030C, strain dcg1, stronger effect = lower value 0.991 | locus YJL092W, strain hpr5, stronger effect = lower value 0.991 | locus YJL095W, strain BCK1 (second series), stronger effect = lower value 0.996 | locus YJL095W, strain BCK1, stronger effect = lower value 0.996 and 0.958 | locus YJL115W, strain asf1, stronger effect = lower value 0.993 | locus YJL129C, strain trk1, stronger effect = lower value 0.976 | locus YJL134W, strain LCB3, stronger effect = lower value 0.988 | locus YJL154C, strain vps35, stronger effect = lower value 0.994 | locus YJL164C, strain tpk1, stronger effect = lower value 0.985 | locus YJL166W, strain qcr8, stronger effect = lower value 0.991 | locus YJL168C, strain set2, stronger effect = lower value 0.993 | locus YJL187C, strain SWE1 (second series), stronger effect = lower value 0.967 | locus YJL187C, strain SWE1, stronger effect = lower value 0.995 | locus YJR043C, strain POL32, stronger effect = lower value 1.02 | locus YJR066W, strain TOR1, stronger effect = lower value 0.981
